Several values for one entry are separate records, joined by “and”; a condition that tells them apart may be missing. Equal values may be shown once. Hit rate of the full screen: of about 310,000 compounds, about 11,000 (3.5%) were called active. About 8% were inconclusive and are not listed. For the sample, actives were picked, then their nearest neighbours and some compounds at random. A number with no mark means an inactive call. Calls come from the whole dose curve; as a rule, active = well fitted inhibition curve with a large enough effect; inconclusive = small, poorly fitted or top-dose-only effect, or effect the other way; inactive = flat fitted curve, though single readings scatter.
Experiment: VP16 counterscreen qHTS for inhibitors of ROR gamma transcriptional activity;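 note: Gal4-VP16 expression switched on by copper sulfate through the metallothionein promoter; nearly all actives have a fitted effect of over 50% in size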
Conditions: Drosophila S2 Gal4-VP16 UAS-luciferase, luminescence, 20 h; series mostly up to 53.6 µM; activity, negative = inhibition: at the top concentration
% is set by controls: 0 for no effect and ±100 for the full control effect; potency is the fitted concentration of half-maximal effect.

| SMILES | activity, negative = inhibition | Potency |
| --- | --- | --- |
| COc1ccc(NC(=O)c2sc3nc(C)nc(N4CCN(c5ccccn5)CC4)c3c2C)c(OC)c1 | -22.9% |  |
| S=C(Nc1ccc(Cl)cc1Cl)N1CCCC1 | -3.36% |  |
| CCCn1c(=O)c(C(=O)Nc2cc(C)ccn2)c(O)c2ccccc21 | -14.8% |  |
| CCc1ccc(-c2cc(C)no2)cc1S(=O)(=O)NCCc1ccc(S(N)(=O)=O)cc1 | -22.4% |  |
| Cc1cccc(C(=O)OCC(=O)Nc2ccc(F)cc2)c1 | -3.7% |  |
| COc1ccccc1C(=O)NNC(=O)CCN1C(=O)/C(=C\c2ccccc2)SC1=S | -9.43% |  |
| CC(C)(C)C(=O)NC1CC2CCCC(C1)N2C(=O)Nc1ccccc1F (stereo not drawn) | 10.1% |  |
| COc1ccc(Cn2c(=S)[nH]c3cc(C(=O)NCCCN4CCOCC4)ccc3c2=O)cc1 | 2.27% |  |
| COc1cccc2cc(C(=O)NCc3ccc(C)cc3)c(=N)oc12 | -2.34% |  |
| Cc1ccccc1NC(=O)c1ccccc1NS(=O)(=O)c1cccc2cccnc12 | -4.15% |  |
| COc1cccc(N2CC(C(=O)Nc3c(C)cccc3C)CC2=O)c1 (stereo not drawn) | 0.144% |  |
| O=C(/C=C/c1ccc(F)cc1)NCCNC(=O)/C=C/c1ccc(F)cc1 | 0.732% |  |
| O=c1oc(-c2ccco2)nc2sc3c(c12)CCCCC3 | -24% |  |
| COc1ccc(CC(=O)NCC(=O)N/N=C/c2cc(Br)ccc2OC)cc1 | -1.29% |  |
| Oc1cccc(C2c3[nH]c4ccccc4c3CCN2Cc2cnn(-c3ccccc3)c2)c1 (stereo not drawn) | -0.197% |  |
| COc1ccc(C2CC(c3ccc([N+](=O)[O-])cc3)=NN2C(C)=O)cc1 (stereo not drawn) | -8.56% |  |
| Cc1ccc(NC(=S)NCc2ccccc2Cl)c(C)c1 |  | 5.01 µM (active) |
| O=[N+]([O-])c1ccccc1S(=O)(=O)Nc1cccc2cccnc12 |  | 1.41 µM (active) and 1 µM (active) |
| Cc1sc2nc(SCCO)n(-c3ccccc3)c(=O)c2c1C | -3% |  |
| O=C(NNc1cc(Cl)ccc1Cl)c1cccnc1Cl | 8.05% |  |
| S=c1[nH]nc(-c2cc(-c3ccccc3)n[nH]2)n1/N=C/c1c2ccccc2cc2ccccc12 |  | 6.31 µM (active) |
| S=c1[nH]nc(-c2cc(-c3ccsc3)n[nH]2)n1-c1ccccc1 | -4.8% |  |
| CCOC(=O)N1CCN(C(=O)C2CCN(c3ncnc4c3sc3cccc(F)c34)CC2)CC1 | -1.75% |  |
| COc1ccc(Oc2ncc3nc(C)c(=O)n(-c4ccccc4)c3n2)cc1 | 4.94% |  |
| CC(C)[C@@H]1COC(c2cccc(C3=N[C@H](C(C)C)CO3)c2)=N1 | 5.4% |  |
| c1ccc2cc3c(NCCN4CCOCC4)ccnc3cc2c1 |  | 12.6 µM (active) |
| CC(=O)c1c(C)oc2ccc(NS(=O)(=O)c3ccccc3)cc12 | -22.8% |  |

| SMILES | activity, negative = inhibition | Potency |
| --- | --- | --- |
| CCc1ccc(NC(=O)Cn2nc(C)c([N+](=O)[O-])c2C)cc1 | 6.54% |  |
| COc1cc(C(=O)OCC(=O)NC(C)CCc2ccccc2)cc(OC)c1OC (stereo not drawn) | 3.99% |  |
| COc1ccccc1-n1c(SCC(=O)Nc2cccc(C(=O)O)c2)nnc1-c1ccccc1O | -1.31% |  |
| CN(Cc1nc2ccccc2c(=O)[nH]1)Cc1cc(=O)oc2ccc3ccccc3c12 | -10.9% |  |
| O=S(=O)(Nc1cccc(-n2cnnn2)c1)c1cnc(Cl)c(Cl)c1 | -5.26% |  |
| COc1cccc(CCNC(=O)c2cccc(NC(=O)C3=C(C)OCCS3)c2)c1 |  | inactive |
| O=C(Nc1cccc(S(=O)(=O)N2CCCCC2)c1)c1ccc2c(c1)OCO2 | -9.48% |  |
| CC1CC(=O)Nc2ccccc2N1S(=O)(=O)c1cccs1 (stereo not drawn) | 4.46% |  |
| C[C@@H](NC(=O)OC(C)(C)C)c1nnc(S(=O)(=O)Cc2ccccc2)o1 |  | 4.47 µM (active) |
| Cc1ccccc1-c1n[nH]c(=S)n1C |  | 7.94 µM (active) |
| C/C(=N/NC(=O)c1cc(Cl)ccc1O)C12CC3CC(CC(C3)C1)C2 | -5.44% |  |
| S=C(NCCCc1ccccc1)Nc1ccc(Br)cc1 |  | 10 µM (active) |
| O=C(COC(=O)c1n[nH]c2ccccc12)NCc1ccccc1 | 7.8% |  |
| CCNC(=O)N1c2ccccc2Sc2ccccc21 | -17% [at 10 µM] |  |
| O=C1c2cccc3c([N+](=O)[O-])ccc(c23)C(=O)N1CC1CCCO1 (stereo not drawn) |  | 5.62 µM (active) |
| Cc1cc(C)cc(C(=O)OCC(=O)NCCNC(=O)COC(=O)c2cc(C)cc(C)c2)c1 |  | 0.0891 µM (active) |
| CCc1ccc(-c2cc3c(=O)n(CC(=O)NCCCN4CCN(Cc5ccccc5)CC4)nc(C)n3n2)cc1 | -6.24% |  |
| COc1cc(-c2n[nH]c(=S)n2Cc2ccccc2)cc(OC)c1OC | 4.14% |  |
| CCc1nnc(NS(=O)(=O)c2ccc(N=Cc3c(C)[nH]n(-c4ccc(C)cc4)c3=O)cc2)s1 | 0.41% |  |
| CCCCN1C(=O)/C(=C2/Sc3ccc(Cl)cc3N2CC)SC1=S | -3.93% |  |
| CNC(=O)C(NC(=O)c1ccccc1)=C(C)C | -6.26% |  |
| Cc1cc2occ(CC(=O)NNC(=O)c3ccccc3F)c2cc1C | -0.256% |  |
| COc1cccc(-n2cc(C(=O)O)c3ccccc3c2=O)c1 | -0.477% |  |
| CCC(C)c1ccccc1NC(=O)CN(C)CC(=O)Nc1ccccc1SC (stereo not drawn) | -15.4% |  |
| COc1cccc(/C=N/Nc2ccc(Cl)nn2)c1 | -15.1% |  |
| C/C(=C\C(=O)c1ccc(Br)cc1)N1CCCCC1 | 1.38% |  |
